Records with an inconclusive call do not appear. Activity calls are given as the source filed them. Calls come from the whole dose curve; as a rule, active = well fitted cell-killing curve with a large enough effect; inconclusive = small, poorly fitted or top-dose-only effect, or effect the other way; inactive = flat fitted curve, though single readings scatter.
test system: JEG-3; assay: Primary qHTS to identify gynecologic anti-cancer compounds using libraries of approved drugs and bioactive compounds (AID 1345084); details: Gynecologic cancer cell panel viability, ATPlite luminescence, 48 h; series mostly up to 57.5 µM; activity change, negative = cytotoxicity: at the top concentration; note: nearly all actives have a fitted effect of over 55% in size
Method in brief: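 Cytotoxicity screen measuring ATP content by luciferase luminescence. Each compound is applied at five concentrations for 48 h at 37 C with 5% CO2.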
% is set by controls: 0 for no effect and ±100 for the full control effect.

Question: `C/C(=C\CCC1(C)C2CCC(C2)C1(C)O)C(=O)O` (centres undefined) was tested. Which “activity change, negative = cytotoxicity” value did it give?
Answer: -5.1% (inactive)

Question: How did the “activity change, negative = cytotoxicity” value turn out when `CC(=O)O[C@@H]1c2c3c(cc(O)c2C(=O)O[C@@H]1C)O[C@@]1(C)[C@@H](O)C[C@H]2C(C)(C)C(=O)C=C[C@]2(C)[C@@H]1C3` was run?
Answer: 2.65% [at 25.3 µM] (inactive)

Question: For `COc1ccccc1Oc1ccc(N(Cc2cccnc2)S(=O)(=O)CC(F)(F)F)cc1`, which “activity change, negative = cytotoxicity” value is on record?
Answer: 0.627% (inactive)

Question: For `CC(C)C(NC(=O)c1ccc2ccccc2n1)C(=O)NC(CC(=O)O)C(=O)COc1c(F)cccc1F` (centres undefined), which “activity change, negative = cytotoxicity” value is on record?
Answer: -0.486% (inactive)

Question: For `CC(C)=CCC[C@](C)(O)[C@H]1CC[C@]2(C)[C@@H]1[C@H](O)CC1[C@@]3(C)CC[C@H](O)C(C)(C)C3[C@@H](O[C@@H]3O[C@H](CO)[C@@H](O)[C@H](O)[C@H]3O[C@@H]3OC[C@@H](O)[C@H](O)[C@H]3O)C[C@]12C` (some centres undefined), which “activity change, negative = cytotoxicity” value is on record?
Answer: -4.65% [at 25.3 µM] (inactive)

Question: With `C=CC[C@]12C[C@@H](OC)C(=O)C(OC)=C1O[C@@H](c1cc(OC)c3c(c1)OCO3)[C@@H]2C` as the molecule, how does the “activity change, negative = cytotoxicity” value read?
Answer: 12.5% [at 25.3 µM] (inactive)

Question: For `CC(C)O[C@@H]1O[C@H](CO)[C@@H](O)[C@H](O)[C@H]1O`, which “activity change, negative = cytotoxicity” value is on record?
Answer: 10.7% (inactive)

Question: Which “activity change, negative = cytotoxicity” value does the source give for `C[C@@H]1CN(Cc2ncccn2)C[C@H]1c1nc2c(cnn2C2CCOCC2)c(=O)[nH]1` here?
Answer: 4.2% (inactive)

Question: `CN[C@H](CC(C)C)C(=O)N[C@H]1C(=O)N[C@@H](CC(N)=O)C(=O)N[C@H]2C(=O)N[C@H]3C(=O)N[C@H](C(=O)N[C@H](C(=O)O)c4cc(O)cc(O)c4-c4cc3ccc4O)[C@H](O[C@H]3C[C@](C)(N)[C@@H](O)[C@H](C)O3)c3ccc(c(Cl)c3)Oc3cc2cc(c3O[C@@H]2O[C@H](CO)[C@@H](O)[C@H](O)[C@H]2O[C@H]2C[C@](C)(NCc3ccc(-c4ccc(Cl)cc4)cc3)[C@@H](O)[C@H](C)O2)Oc2ccc(cc2Cl)[C@H]1O` was tested. Which “activity change, negative = cytotoxicity” value did it give?
Answer: 3.07% [at 25.3 µM] (inactive)

Question: Which “activity change, negative = cytotoxicity” value does the source give for `C=C1CC[C@H]2[C@@](C)(CCC(O)[C@@]2(C)CO)[C@@H]1CCC1=CCOC1=O` (some centres undefined) here?
Answer: 0.54% [at 38.5 µM] (inactive)

Question: How did the “activity change, negative = cytotoxicity” value turn out when `CC1CCC2(C=O)C(CO)=CCCC2C1(C)CC(=O)O` (centres undefined) was run?
Answer: -3.36% (inactive)

Question: With `C=CC1(C)C=C2CCC3C(C)(C)C(O[C@@H]4O[C@@H](CO)[C@H](O)[C@H]4O)CCC3(C)C2CC1O[C@@H]1O[C@H](C)[C@H](O)[C@H](O)[C@H]1O` (some centres undefined) as the molecule, how does the “activity change, negative = cytotoxicity” value read?
Answer: 7.18% [at 25.3 µM] (inactive)

Question: Which “activity change, negative = cytotoxicity” value does the source give for `C/C(=C\CC[C@@H](C)[C@H]1CC(O)[C@@]2(C)C3CC[C@H]4C(C)(C)[C@@H](OC5OCC(O)C(O)C5OC5OC(CO)C(O)C(O)C5O)CC[C@@]45C[C@@]35CC(O)[C@]12C)C(=O)O` (some centres undefined) here?
Answer: -15.6% [at 25.3 µM] (inactive)

Question: For `CC(C)(C)NCCCNC(=O)c1cccc(Br)c1`, which “activity change, negative = cytotoxicity” value is on record?
Answer: 0.164% (inactive)

Question: `CC(=O)OC1C[C@]2(C)C(O)CC(C)=C[C@H](OC(=O)c3ccc(O)cc3)C2[C@]1(O)C(C)C` (some centres undefined) was tested. Which “activity change, negative = cytotoxicity” value did it give?
Answer: 0.612% [at 25.3 µM] (inactive)

Question: With `C=C1CC[C@@H]2[C@](C)(CO[C@@H]3O[C@H](CO)[C@@H](O)[C@H](O)[C@H]3O)[C@H](O)CC[C@@]2(C)[C@@H]1C/C=C1/C(=O)OC[C@H]1O` as the molecule, how does the “activity change, negative = cytotoxicity” value read?
Answer: -7.85% [at 25.3 µM] (inactive)

Question: With `COC(=O)/C=C/C12COC(C)(C)C1C(O)C(OC(C)=O)C1(C)C2CCC2(C)C(c3ccoc3)OC(=O)C3OC321` (centres undefined) as the molecule, how does the “activity change, negative = cytotoxicity” value read?
Answer: -7.05% [at 25.3 µM] (inactive)

Question: With `CC1CC(=O)C2=C(CCC3(O)C(O)c4c(O)cccc4C(=O)C23O)C1` (centres undefined) as the molecule, how does the “activity change, negative = cytotoxicity” value read?
Answer: 5.8% [at 38.5 µM] (inactive)

Question: `COC(=O)c1ccccc1O[C@@H]1O[C@H](CO)[C@@H](O)[C@H](O)[C@H]1O[C@@H]1O[C@@H](C)[C@H](O)[C@@H](O)[C@H]1O` was tested. Which “activity change, negative = cytotoxicity” value did it give?
Answer: -2.79% [at 25.3 µM] (inactive)

Question: `CCc1ccc(Cc2ccc3c(c2)[C@]2(OC3)O[C@H](CO)[C@@H](O)[C@H](O)[C@H]2O)cc1` was tested. Which “activity change, negative = cytotoxicity” value did it give?
Answer: -2.54% (inactive)

Question: For `OC[C@H]1O[C@@H](Oc2ccccc2)[C@H](O)[C@@H](O)[C@@H]1O`, which “activity change, negative = cytotoxicity” value is on record?
Answer: 9.68% (inactive)

Question: `COc1cc2c(cc1OC)CC(=O)N(CCCNC[C@H]1Cc3cc(OC)c(OC)cc31)CC2` was tested. Which “activity change, negative = cytotoxicity” value did it give?
Answer: -1.56% (inactive)

Question: How did the “activity change, negative = cytotoxicity” value turn out when `COc1cc(O)c([C@@H](CC(=O)N2CC(C)CC(C)C2)c2ccc3c(c2)OCO3)c(OC)c1` (some centres undefined) was run?
Answer: -2.13% (inactive)

Question: `C=CC/C=C\C/C=C\CCCCCCCc1cccc(O)c1C(=O)O` was tested. Which “activity change, negative = cytotoxicity” value did it give?
Answer: 1.07% [at 38.5 µM] (inactive)

Question: Which “activity change, negative = cytotoxicity” value does the source give for `Cc1ccc(-c2ccc3c(ccc4sc5c(c43)NC[C@@H](C)NC5=O)n2)cn1` here?
Answer: -0.164% (inactive)

Question: Which “activity change, negative = cytotoxicity” value does the source give for `C[C@@H]1C(=O)OC[C@H]2C(C(=O)O)=C[C@@H]3CC(C)(C)C[C@]312` here?
Answer: -0.282% (inactive)

Question: `C[C@H]1CC(=O)Nc2cccc(-c3cnn(C(C)(C)C)c3)c2N1` was tested. Which “activity change, negative = cytotoxicity” value did it give?
Answer: -24.1% (inactive)

Question: With `COC(=O)C(C)C1CCC2(C)C(=O)C=CC(C)(O)C2C1O` (centres undefined) as the molecule, how does the “activity change, negative = cytotoxicity” value read?
Answer: -0.172% (inactive)

Question: How did the “activity change, negative = cytotoxicity” value turn out when `CC(=O)O[C@@H]1[C@@H](OC(=O)/C=C/c2ccccc2)[C@@H](OC(C)=O)[C@H](O[C@H]2[C@@H]3C=CO[C@@H](O[C@@H]4O[C@H](CO)[C@@H](O)[C@H](O)[C@H]4O)[C@@H]3[C@@]3(CO)O[C@@H]23)O[C@H]1C` was run?
Answer: 0.428% [at 25.3 µM] (inactive)

Question: For `COc1cccc(C(=O)N2CCN(C(=O)COc3cccc(C)c3)CC2)c1OC`, which “activity change, negative = cytotoxicity” value is on record?
Answer: 5% (inactive)

Question: How did the “activity change, negative = cytotoxicity” value turn out when `C=C[C@H]1C(O[C@@H]2O[C@H](CO)[C@@H](O)[C@H](O)[C@H]2O)OC=C2C(=O)N3CCc4c([nH]c5ccccc45)[C@H]3C[C@H]21` (some centres undefined) was run?
Answer: 8.94% [at 25.3 µM] (inactive)

Question: How did the “activity change, negative = cytotoxicity” value turn out when `C/C=C(/COC(=O)/C(C)=C/C)C(=O)OC(CC)c1ccc(OC)c(OC)c1` (centres undefined) was run?
Answer: -2.17% [at 38.5 µM] (inactive)

Question: For `C=C1[C@H](OC(C)=O)[C@H]2[C@@H](OC(C)=O)[C@](C)(OC(C)=O)C[C@]2(OC(C)=O)C(=O)[C@H](C)/C=C/C(C)(C)C(=O)[C@H](OC(=O)C(C)C)[C@H]1OC(C)=O`, which “activity change, negative = cytotoxicity” value is on record?
Answer: 14.3% [at 25.3 µM] (inactive)

Question: For `C=CC(C)(C)C12C=C(OC)C(=O)N3C(C(C)C)C(=O)NC31N(OC)c1ccccc12` (centres undefined), which “activity change, negative = cytotoxicity” value is on record?
Answer: 8.46% [at 25.3 µM] (inactive)

Question: How did the “activity change, negative = cytotoxicity” value turn out when `C/C1=C\CC[C@]2(C)O[C@@H]2[C@H](O)[C@H](C(C)C)[C@H](OC(=O)/C=C/c2ccccc2)C1` was run?
Answer: -0.558% [at 38.5 µM] (inactive)

Question: `c1ccc(N2CCN(CCc3nn[nH]n3)CC2)cc1` was tested. Which “activity change, negative = cytotoxicity” value did it give?
Answer: 4.71% (inactive)

Question: For `C=C1CC2C(C)(CCC(=O)O)C(C(C)(C)O)CCC2(C)C2C(=O)OC(C)(C(=O)OC)C(=O)C12C` (centres undefined), which “activity change, negative = cytotoxicity” value is on record?
Answer: -3.63% [at 25.3 µM] (inactive)

Question: `CC(C)=CCCC1(C)C=Cc2c(c(C)cc3c2[nH]c2ccccc23)O1` (centres undefined) was tested. Which “activity change, negative = cytotoxicity” value did it give?
Answer: -4.82% [at 38.5 µM] (inactive)

Question: How did the activity change, negative = cytotoxicity turn out when `CC1(C)CC[C@]2(C(=O)O[C@@H]3O[C@H](CO[C@@H]4O[C@H](CO)[C@@H](O)[C@H](O)[C@H]4O[C@@H]4O[C@H](CO)[C@H](O)[C@H](O)[C@H]4O)[C@@H](O)[C@H](O[C@@H]4O[C@H](CO)[C@@H](O)[C@H](O)[C@H]4O)[C@H]3O)CC[C@]3(C)C(=CCC4[C@@]5(C)CC[C@H](O[C@@H]6OC[C@@H](O)[C@H](O)[C@H]6O)[C@@](C)(C(=O)O)C5CC[C@]43C)[C@@H]2C1` (some centres undefined) was run?
Answer: -2.73% [at 6.55 µM] (inactive)
